From PubChem BioAssay (NCATS)
Inconclusive results are not listed. A call without a number means that no potency is given here. Active and inactive are the calls of the source. Calls follow the shape of the dose curve; as a rule, active = well fitted cell-killing curve with a large enough effect; inconclusive = small, poorly fitted or top-dose-only effect; inactive = flat fitted curve, though single readings scatter.

Assay: Cell Viability - LYMP2-015 (AID 971);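 also: cells exposed to compound for 24 h; nearly all actives have a fitted effect of over 55% in size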
Settings: LYMP2-015 lymphoblastoid cell viability; series mostly up to 92.2 µM
Description: NIH Chemical Genomics Center [NCGC]
NIH Molecular Libraries Screening Centers Network [MLSCN]
National Institutes of Environmental Health Sciences [NIEHS]
National Toxicology Program [NTP]
We have developed a 1536-well cell-based assay for quantitative high throughput screening (qHTS) against a number of cell lines to determine in vitro cytotoxicity of small molecules. This particular assay uses a human lymphoblastoid cell line (LYMP2-015) purchased from Coriell Institute for Medical Research.
NCGC Assay Protocol Summary:
The CellTiter-Glo luminescent cell viability assay (Promega) is a homogeneous method to measure the number of viable cells in culture. The end point readout of this assay is based on quantitation of intracellular ATP, an indicator of metabolic activity, using the luciferase reaction. Luciferase catalyzes the oxidation of beetle Luciferin to oxyluciferin and light in the presence of ATP. The luminescent signal is proportional to amount of ATP present.
Using the CellTiter-Glo luminescent cell viability assay, the amount of cellular ATP was measured in the lymphoblastoid cell line with complete culture medium following compound treatment for 24 hours. The assay was performed in opaque white Kalypsys 1536-well plates. In the screen, tetraoctylammonium bromide was used as positive control. Library compounds were measured for their ability to cause acute toxicity in the cell line, as reflected by a decrease in intracellular ATP levels, in a concentration-dependent manner. […] AC50 values were determined from concentration-response data modeled with the standard Hill equation.
qHTS protocol for CellTiter Glo lymphoblastoid cellular assay
[Step] [Parameter] [Value] [Description]
1. Reagent; 5 uL; 2500 lymphoblastoid cells/well
2. Time; 5 hr; 37 C incubation
4. Controls; 23 nL; Tetraoctylammonium bromide 6.4pM to 92 uM
5. Time; 24 hr; 37 C incubation
6. Reagent; 5 uL; CellTiter Glo reagent
7. Time; 30 min; Room Temperature
8. Detection; Luminescence; Viewlux plate reader
Keywords: cell viability, cytotoxicity, lymphoblastoid cell line, luminescence, NTPHTS, NTPHTS_NCGC, NIEHS, DSSTox, MLSMR, MLSCN, NIH Roadmap, qHTS, NCGC
Potency is read from the fitted curve at half-maximal effect.

| Structure (SMILES) | Potency |
| --- | --- |
| C=CCOCC1CO1 (stereo not given) | inactive |
| CCC[N+](=O)[O-] | inactive |
| CCCCCCCCCCCOC(=O)c1ccccc1C(=O)OCCCCCCCCCCC | inactive |
| Cc1cc(-c2ccc(N)c(C)c2)ccc1N | inactive |
| Oc1cc(Cl)c(Cl)c(Cl)c1Cl | inactive |
| CCCCCCCCCCCCCl | inactive |
| C=CCc1cc(OC)c2c(c1)OCO2 | inactive |
| ClCCCCl | inactive |
| CCC(Cl)[N+](=O)[O-] (stereo not given) | inactive |
| ClCc1ccccc1 | inactive |
| BrCCc1ccccc1 | inactive |
| Nc1ccc(Cl)c(Cl)c1 | inactive |
| CN(C)c1ccc(N)cc1 | 50.1 µM (active) |
| C=CCCC#N | inactive |
| N#CC(Cl)(Cl)Cl | inactive |
| CCCCCc1cc(O)cc(O)c1 | inactive |
| Clc1cc(Cl)c(Cl)c(Cl)c1 | inactive |
| O=S(=O)(Cl)c1ccccc1 | inactive |
| c1ccoc1 | inactive |
| CCCBr | inactive |

| Structure (SMILES) | Potency |
| --- | --- |
| C1CC2OC2CC1C1CO1 (stereo not given) | inactive |
| N#C/C(N)=C(/N)C#N | inactive |
| CCCCOC(=O)c1ccccc1N | inactive |
| Oc1cc(Cl)c(Cl)c(Cl)c1 | inactive |
| O=P(OCCCl)(OCCCl)OCCCl | inactive |
| CC1CC(=O)O1 (stereo not given) | inactive |
| CCCCOCC1CO1 (stereo not given) | inactive |
| CC(C)(Cl)Cl | inactive |
| Cc1ccc(N)c(C)c1 | inactive |
| Clc1ccccc1 | inactive |
| CC(=O)[O-].CC(=O)[O-].CC(=O)[O-].[Cr+3] | inactive |
| ClC(Cl)Br | inactive |
| CC(C)OS(C)(=O)=O | inactive |
| Cc1ccccc1[N+](=O)[O-] | inactive |
| C=C(C)CCl | inactive |
| O=[N+]([O-])c1ccc(O)c([N+](=O)[O-])c1 | inactive |
| OCC(Cl)CCl (stereo not given) | inactive |
| Cc1ccc(N)cc1Cl | inactive |
| Cc1cc(C)cc(OP(=O)(Oc2cc(C)cc(C)c2)Oc2cc(C)cc(C)c2)c1 | inactive |
